Source: the supplement of paper PMC12350171
Where a name gives a salt, the structure may show the parent alone.

Legend:
Conditions in all cases: 20 µM
[1] = system: Salmonella enterica typhimurium; experiment: growth AUC normalised to DMSO control (fraction of control); higher = less growth inhibition, active = hit call of the paper
In short: (§1)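 For the AUC endpoint, growth curves were integrated by the trapezoidal rule up to the exponential-to-stationary transition and normalised to DMSO controls on the same plate. The curves came from OD578 readings taken hourly for 24 h, in three biological replicates. Pathogens had been passaged anaerobically twice and inoculated at an OD578 of 0.01 into pre-reduced mGAM plates carrying 20 μM compound and 1% DMSO, sealed with breathable membranes. Medium for Haemophilus parainfluenzae also contained hemin and NAD.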

[2] = system: Shigella flexneri; experiment: as above
In short: as §1

[3] = system: Vibrio cholerae; experiment: as above
In short: as §1

[4] = system: Yersinia pseudotuberculosis; experiment: as above
In short: as §1

[5] = system: P. vulgatus RND KO; experiment: growth AUC normalised to DMSO control (median) (fraction of control); higher = less growth inhibition, active = hit call of the paper
In short: (§2)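 After two overnight anaerobic passages, strains were inoculated at OD578 0.01 into mGAM in 96-well plates containing approved-drug library compounds at 20 μM and 1% DMSO. Growth was followed by reading OD578 hourly for 24 h within an anaerobic incubator. Area under the curve, taken by the trapezoidal rule up to the start of stationary phase, was normalised to same-plate vehicle wells, and the median of three biological replicates is listed.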

[6] = system: P. vulgatus WT; experiment: as above
In short: as §2

[7] = system: S. enterica typhimurium WT; experiment: as above
In short: as §2

[8] = system: S. enterica typhimurium tolC KO; experiment: as above
In short: as §2

Measured: growth AUC normalised to DMSO control
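Wherever growth AUC normalised to DMSO control (median) is given: active when median AUC fell below 0.1.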

CCOC(=O)[C@H](CCc1ccccc1)N[C@@H](C)C(=O)N1[C@H](C(=O)O)C[C@@H]2CCC[C@@H]21 [Ramipril]
inactive: [1] 1.02 | [2] 1.06 | [3] 1.07 | [4] 1.01 | [5] 0.985 | [6] 0.99 | [7] 1.01 | [8] 1

CN1CCc2cccc3c2[C@H]1Cc1ccc(O)c(O)c1-3 [R(-) Apomorphine hydrochloride hemihydrate]
inactive: [1] 0.999 | [2] 1 | [3] 1.01 | [4] 1.02 | [5] 1.02 | [6] 1.05 | [7] 1.01 | [8] 0.983

Clc1ccc(C(Cn2ccnc2)OCc2c(Cl)cccc2Cl)c(Cl)c1 (stereo not given) [Isoconazole]
inactive: [1] 0.997 | [2] 1.01 | [3] 0.949 | [4] 1.01 | [5] 0.95 | [6] 0.949 | [7] 0.995 | [8] 0.953

CC[N+](C)(CC)CCOC(=O)C1c2ccccc2Oc2ccccc21 [Methantheline bromide]
inactive: [1] 1 | [2] 1.01 | [3] 0.973 | [4] 1 | [5] 0.972 | [6] 0.981 | [7] 1 | [8] 0.995

CCC(=O)O[C@]1(C(=O)CCl)[C@@H](C)C[C@H]2[C@@H]3CCC4=CC(=O)C=C[C@]4(C)[C@@]3(F)[C@@H](O)C[C@@]21C [Clobetasol propionate]
inactive: [1] 1.01 | [2] 1.04 | [3] 1.02 | [4] 1.01 | [5] 1.02 | [6] 1.05 | [7] 1 | [8] 0.927

CC1(C)S[C@@H]2[C@H](NC(=O)Cc3ccccc3)C(=O)N2[C@H]1C(=O)O [Benzylpenicillin sodium]
inactive: [2] 0.9
active: [1] 0.0129 | [3] 0.136 | [4] 0.101 | [5] 0.0105 | [6] 0.00991 | [7] 0.0318 | [8] 0.0065

CC[N+](CC)(CC)CCOc1cccc(OCC[N+](CC)(CC)CC)c1OCC[N+](CC)(CC)CC [Gallamine triethiodide]
inactive: [1] 1 | [2] 1.02 | [3] 1.01 | [4] 1.02 | [5] 1.02 | [6] 1.02 | [7] 1.01 | [8] 1.01

OCCN(CCO)c1nc(N2CCCCC2)c2nc(N(CCO)CCO)nc(N3CCCCC3)c2n1 [Dipyridamole]
inactive: [1] 1.01 | [2] 1.01 | [3] 1.01 | [4] 1 | [5] 1 | [6] 0.997 | [7] 1.02 | [8] 0.956

CN1CCC(=C2c3ccccc3CCc3sccc32)CC1 [Pizotifen malate]
inactive: [1] 0.992 | [2] 0.976 | [4] 0.998 | [5] 0.965 | [6] 0.973 | [7] 0.994 | [8] 0.963
active: [3] 0.873

CCC(C)n1ncn(-c2ccc(N3CCN(c4ccc(OCC5COC(Cn6cncn6)(c6ccc(Cl)cc6Cl)O5)cc4)CC3)cc2)c1=O (stereo not given) [Itraconazole]
inactive: [1] 1.01 | [2] 1.03 | [3] 1.04 | [4] 0.998 | [5] 1.1 | [6] 1.1 | [7] 1.02 | [8] 1

OC(CCN1CCCCC1)(c1ccccc1)c1ccccc1 [Pridinol methanesulfonate salt]
inactive: [1] 0.993 | [2] 1.02 | [3] 1.07 | [4] 0.988 | [5] 0.963 | [6] 0.953 | [7] 0.991 | [8] 0.994

CC(COc1ccccc1)N(CCCl)Cc1ccccc1 (stereo not given) [Phenoxybenzamine hydrochloride]
inactive: [1] 1.01 | [2] 1.01 | [3] 1.01 | [4] 1.03 | [5] 1.02 | [6] 1.03 | [7] 1 | [8] 0.99

OCCN1CCN(CCCN2c3ccccc3C=Cc3ccccc32)CC1 [Opipramol dihydrochloride]
inactive: [1] 0.981 | [2] 0.962 | [3] 0.961 | [4] 0.996 | [5] 1.01 | [6] 1.01 | [7] 1 | [8] 0.968

CCN(CC)CCNc1ccc(CO)c2sc3ccccc3c(=O)c12 [Hycanthone]
inactive: [1] 0.936 | [2] 0.984 | [3] 0.879 | [4] 0.991 | [5] 0.994 | [6] 0.96 | [7] 0.993 | [8] 0.163

C#C[C@]1(O)CC[C@H]2[C@@H]3CCC4=C(CCC(=O)C4)[C@H]3CC[C@@]21C [Norethynodrel]
inactive: [1] 1 | [2] 1 | [3] 0.994 | [4] 0.992 | [5] 0.992 | [6] 1.01 | [7] 0.996 | [8] 0.993

NC(N)=Nc1nc(CSCC/C(N)=N/S(N)(=O)=O)cs1 [Famotidine]
inactive: [1] 1 | [2] 0.965 | [3] 0.993 | [4] 0.97 | [5] 1.01 | [6] 1.04 | [7] 1.01 | [8] 0.996

NC1CCN(c2c(F)cc3c(=O)c(C(=O)O)cn(C4CC4)c3c2Cl)C1 (stereo not given) [Clinafloxacin]
active: [1] 0.00836 | [2] 0.0463 | [3] 0.023 | [4] 0.0284 | [5] 0.0165 | [6] 0.0148 | [7] 0.00822 | [8] 0.00725

CN(C)CC/C=C1\c2ccccc2CSc2ccccc21 [Dosulepin hydrochloride]
inactive: [1] 0.992 | [2] 0.995 | [3] 0.952 | [4] 0.998 | [5] 1.03 | [6] 1.02 | [7] 0.996 | [8] 0.942

O=c1[nH]c(=O)n([C@H]2C[C@H](O)[C@@H](CO)O2)cc1F [Floxuridine]
inactive: [7] 0.815 | [8] 0.791
active: [1] 0.713 | [2] 0.729 | [3] 0.695 | [4] 0.44 | [5] 0.0504 | [6] 0.0573

NCc1ccccc1CC(=O)N[C@@H]1C(=O)N2C(C(=O)O)=C(CSc3nnnn3CC(=O)O)CS[C@H]12 [Ceforanide]
active: [1] 0.00985 | [2] 0.0434 | [3] 0.0984 | [4] 0.023 | [5] 0.00761 | [6] 0.014 | [7] 0.00887 | [8] 0.00597

CCN(CC)C(=O)/C(C#N)=C/c1cc(O)c(O)c([N+](=O)[O-])c1 [Entacapone]
inactive: [1] 1.02 | [2] 1.04 | [3] 1.07 | [4] 0.998 | [5] 0.987 | [6] 0.996 | [7] 0.997 | [8] 1

C#C[C@]1(O)CC[C@H]2[C@@H]3CCC4=CC(=O)CC[C@@H]4[C@H]3CC[C@@]21C [Norethindrone]
inactive: [1] 1.01 | [2] 0.977 | [3] 0.996 | [4] 0.988 | [5] 0.997 | [6] 1.03 | [7] 1.01 | [8] 0.993

CC(C)(C)NC[C@@H](O)COc1cccc2c1CCCC2=O [(+) Levobunolol hydrochloride]
inactive: [1] 0.982 | [2] 0.943 | [3] 0.978 | [4] 0.987 | [5] 0.999 | [6] 0.975 | [7] 0.993 | [8] 0.993

NS(=O)(=O)c1cc(Cl)c(Cl)c(S(N)(=O)=O)c1 [Dichlorphenamide]
inactive: [1] 1.01 | [2] 1.06 | [3] 1.07 | [4] 1.02 | [5] 1.05 | [6] 1.04 | [7] 0.995 | [8] 1.01

O=C(O[C@@H]1C[C@@H]2C[C@H]3C[C@H](C1)N2CC3=O)c1c[nH]c2ccccc12 [Dolasetron mesilate]
inactive: [1] 1.04 | [2] 1.01 | [3] 0.999 | [4] 1.01 | [5] 1.02 | [6] 1.04 | [7] 1.01 | [8] 0.984

CN[C@@H]1[C@@H](O)[C@@H](O[C@@H]2[C@@H](O)[C@H](O[C@H]3OC(CN)=CC[C@H]3N)[C@@H](N)C[C@H]2N)OC[C@]1(C)O [Sisomicin sulfate]
inactive: [1] 1 | [2] 0.986 | [3] 0.996 | [4] 0.982 | [5] 0.994 | [6] 1 | [7] 1 | [8] 1.01

CC(=O)/N=c1/sc(S(N)(=O)=O)nn1C [Methazolamide]
inactive: [1] 0.99 | [2] 1.04 | [3] 1.05 | [4] 0.979 | [5] 1.07 | [6] 1.06 | [7] 1.01 | [8] 1.02

COC(c1ccccc1)(c1ccccc1)[C@H](Oc1nc(C)cc(C)n1)C(=O)O [Ambrisentan]
inactive: [1] 0.98 | [2] 1.02 | [3] 1.01 | [4] 1.01 | [5] 0.997 | [6] 0.983 | [7] 0.991 | [8] 0.99

COC(=O)Nc1nc2ccc(SC(C)C)cc2[nH]1 [Methiazole]
inactive: [1] 1.01 | [2] 1 | [3] 0.999 | [4] 1.01 | [5] 0.992 | [6] 1.04 | [7] 0.997 | [8] 0.994

CCOC(=O)c1ccc(OC(=O)CCCCCNC(=N)N)cc1 [Gabexate mesilate]
inactive: [1] 0.993 | [2] 0.973 | [3] 0.987 | [4] 0.932 | [5] 0.985 | [6] 1 | [7] 1 | [8] 0.325
